Compounds without any hit were thinned out: in the full panel of roughly 83,000, 20% have a hit.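 Each cell line was grown in a 96-well plate and treated with one concentration of compound for 48 hours. Values below 10 were considered active.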 The source made the active and inactive calls.

This assay deals with MDA-MB-468 breast. As to the kind of experiment: NCI-60 one-dose screen, 48 h (100 = growth as untreated, 0 = no growth, -100 = all killed). The conditions noted are these: 10 µM unless noted.
For `COc1ncc(-c2ccc3ncnc(Nc4cccc(Cl)c4)c3c2)cc1N(S(C)(=O)=O)S(C)(=O)=O`, the growth was -3.15% (active).
As for `O=Nc1ccccc1N=O`, the figure is 91.7% (inactive); as for `CCc1ccccc1NC(=O)/C(C#N)=C/c1ccc(OC)cc1`, 108% (inactive); as for `CCOC(=O)C1=C(NC)OCC1=O`, 90.7% (inactive).
With `c1ccc2[nH]c(Cc3nc4ccccc4[nH]3)nc2c1`, the growth is 102% (inactive).
For `CC(=O)O.[In]`, the growth is 101% (inactive).
As for `Oc1cccc(CNC2CCCCC2)c1`, the figure is 113% (inactive); as for `Ic1ccc(SSc2ccc(I)cc2)cc1`, 108% (inactive).
For the compound `COc1ccc(C2=NN(C=O)C(c3ccc(Oc4nc5c(c(=O)n(C)c(=O)n5C)n4C)c(OC)c3)C2)cc1` (stereo not drawn), the growth is 73.6% (inactive).
For the compound `CC[N+]1(CC)CC[N+]2(CCCC(C)CC2)CC1` (stereo not drawn), the growth was 108% (inactive).
Then `O=C1c2cccc3cccc(c23)C(=O)N1CC#Cc1ccc2c3c(cccc13)C(=O)N(CCO)C2=O`, with 94.2% (inactive); and `CCCCCN(CCCCC)CCCNc1c2c(nc3ccc(Cl)cc13)CCCC2`, with 8.01% (active).
On to `COc1cc(/C=C/c2cc(/C=C/c3ccc(O)c(OC)c3)n(C(=O)Nc3ccc(C)cc3)n2)ccc1O`, for which the growth is -29.1% (active).
For the compound `Sc1cccc2cccnc12`, the growth was 30% (inactive).
As for `CCC(C#N)(CC)c1ccccc1`, the growth was 105% (inactive).
For `C/C(=C\c1ccccc1)C(O)C(=O)c1nc2ccc([N+](=O)[O-])cc2[nH]c1=O` (stereo not drawn), the growth is 89.7% (inactive).
As for `CC(=O)C[n+]1ccccc1Sc1ccc(Cl)cc1`, the figure is 97.3% (inactive); as for `Cc1ccc(Nc2nnc(-c3cc(-c4ccncc4)n(-c4ccccc4)n3)s2)cc1`, 48.7% (inactive).
